The values that follow come from PubChem BioAssay (EPA / NIEHS).

Molecules are shown by their SMILES. Activity calls are given as the source filed them. How the source made its calls: active means hit-call score of the fitted dose curve at least 0.9, where 1 is the maximum; inactive means score below 0.9.

Sequence of Cellular tumor antigen p53 (Homo sapiens) (P04637 whole entry, looked up): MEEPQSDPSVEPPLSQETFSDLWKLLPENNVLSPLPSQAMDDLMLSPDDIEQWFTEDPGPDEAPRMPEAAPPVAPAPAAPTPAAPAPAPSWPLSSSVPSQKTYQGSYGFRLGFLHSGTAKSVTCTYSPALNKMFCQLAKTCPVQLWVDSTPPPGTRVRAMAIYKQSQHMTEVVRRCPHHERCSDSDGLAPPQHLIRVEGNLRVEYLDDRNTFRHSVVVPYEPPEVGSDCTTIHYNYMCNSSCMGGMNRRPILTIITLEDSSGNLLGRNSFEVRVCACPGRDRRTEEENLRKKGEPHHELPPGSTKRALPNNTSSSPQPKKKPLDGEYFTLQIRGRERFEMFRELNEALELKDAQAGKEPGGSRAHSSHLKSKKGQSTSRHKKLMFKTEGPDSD

Read-out in this assay: Cellular tumor antigen p53 (Homo sapiens) (UniProt P04637)
The assay can be described thus: LTEA_HepaRG_TP53: Life Technologies and Expression Analysis (LTEA) Assay for Tumor Protein P53 (TP53) using HepaRG (AID 2283537). Particulars: mRNA level, 48 h; actives raise or lower the signal. The method, then: LTEA_HepaRG is a cell based, multiplexed-readout assay that uses HepaRG, a human liver cell line, with measurements taken at 48 hours after chemical dosing on a 96-well plate.LTEA_HepaRG_TP53 is one of 102 assay component(s) measured in the LTEA HepaRG cell culture assay. It is a marker of Oxidative Stress.Data from the assay component LTEA_HepaRG_TP53 was analyzed into 1 endpoint. This assay endpoint, LTEA_HepaRG_TP53, was analyzed with bidirectional fitting relative to DMSO as the negative control and baseline of activity. Using a type of inducible reporter, measures of mRNA induction for gain or loss-of-signal activity can be used to understand regulation of transcription factor activity. To generalize the intended target to other relatable targets, this assay endpoint is annotated to the dna binding intended target family, where the subfamily is tumor suppressor.
A total of 1060 chemcials from the ToxCast library were tested in eight-point concentration-response experiments. Cell culture and cytotoxicity assays were conducted at Thermo Fisher Scientific's Custom Services facility (Madison, WI). A single lot of human HepaRG cells (Thermo Fisher Scientific, Frederick, MD) was used for the cell culture experiments. 96-well format collagen type I coated plates of human HepaRG cells were prepared using established methods. Briefly, cryopreserved HepaRG cells were thawed, plated at a density of approximately 100,000 cells/well in HepaRG Thaw, Plate, and General Purpose media (HPRG770, Thermo Fisher Scientific), and incubated for 48 hours. 0.5% DMSO was selected as vehicle control to balance the requisite need of DMSO in HepaRG cultures to maintain differentiation (for example, baseline metabolism, proportions of hepatocytes vs. cholangiocytes), while enabling further hepatic receptor pathway activation (for example, PXR and CAR) in response to chemical exposure. 48 hours after plating, the culture medium was replaced with HepaRG Serum-Free Incudtion Media. Cells were exposed to each test chemical in duplicate and maintained in CO2 incubators for another 48 hours. Chemical plates were thawed to room temperature and 200x concentrations of treatment groups were prepared. 8-point conentration-reponse curves were made with the highest exposure at 100 uM, followed by half-log dilutions, all in 0.5% DMSO. Each test plate contained variouse controls, induction positive controls (1mM phenobarbital), cytotoxicity positive controls ([…] aflatoxin B1), vehicle controls (0.5% DMSO), and total lysis controls (0.5% DMSO). Cell morphology images were taken using an Essen IncuCyte FLR automated microscope, with six 96-well plates imaged in about 24 minutes. Images were captured and exported and JPEG files. Spent culture media was transfered to black-well plates for the LDH assay, and remaining media was sorted at -80 C for later use. Cells were treated with RLT buffer and frozen until shipped for gene expression analysis. Total RNA was isolated from the cell suspension in 75 uL of Buffer RLT (Qiagen, Germantown, MD 20874) by Quintiles/Expression Analysis (Durham, NC) using a custom isolation procedure. Total RNA from each plate well was transferred to a preamplification plate. Fluidigm's 96.96 Dynamic ArrayTM (Fluidigm, Amsterdam, the Netherlands) technology was used for gene expression analyses by quantitative reverse transcription polymerase chain reaction (qRT-PCR, performed by Quintiles/Expression Analysis, Durham, NC)89. Standard TaqManTM Assays (Applied Biosystems/ThermoFisher Scientific, Foster City, CA) were used to assess the expression of 93 genes selected based on their selectivity and sensitivity to important hepatic receptors known to be modulated by environmental chemicals; importance in human hepatocyte functionality; and hepatotoxicity. […]
For the compound `Cc1ccccc1O`, the result was inactive.
Still for that read-out and setting: under `c1ccc(-c2ccccc2)cc1` stands “inactive”.
On to `C[C@]12CCC(=O)C=C1CC[C@@H]1[C@@H]2CC[C@]2(C)C(=O)CC[C@@H]12`, for which the call was inactive.
Still for that read-out and setting: for `C1CC2OC2CC1C1CO1` (stereo not given) the value was “inactive”.
With `CC(c1ccc(O)cc1)(c1ccc(O)cc1)c1ccc(O)cc1`, the AC50 is 93.9 µM (active).
As for `Cc1cc(O)ccc1Cl`, the compound was classed as inactive.
Same read-out and setting: for `CCOC(=O)C(O)(c1ccc(Cl)cc1)c1ccc(Cl)cc1` the value was “inactive”; for `CCC(=O)O[C@H]1CC[C@H]2[C@@H]3CCC4=CC(=O)CC[C@]4(C)[C@H]3CC[C@]12C`, “inactive”.
On the same count and under the same terms, for `O=S(=O)(O)C(F)(F)C(F)(F)C(F)(F)C(F)(F)F` the value was “inactive”; for `CC(C)(c1ccccc1)c1ccc(O)cc1`, “inactive”; for `O=C(NC(=O)c1cc(F)c(F)cc1Cl)Nc1cc(F)ccc1N1CCC(C(=O)O)CC1`, “inactive”.
The same measure, in the same setting: for `COS(=O)(=O)OC` the value was “inactive”; for `CCC(C)(c1ccc(O)cc1)c1ccc(O)cc1`, “inactive”.
Consider `Clc1ccc(C(c2ccccc2Cl)C(Cl)(Cl)Cl)cc1` (stereo not given), for which the result was inactive.
On the same count and under the same terms, for `ClC1=C(Cl)[C@]2(Cl)[C@@H]3[C@@H](Cl)[C@H]4O[C@H]4[C@@H]3C1(Cl)C2(Cl)Cl` the value was “inactive”; for `Cc1cccc([N+](=O)[O-])c1`, “inactive”; for `Nc1ccc(-c2ccc(N)cc2)cc1`, “inactive”.
The same measure, in the same setting: for `c1cc2ccc3cccc4ccc(c1)c2c34` the value was “inactive”; for `CCCCCCCCOC(=O)c1ccccc1C(=O)OCCCCCCCC`, “inactive”; for `C=CC(=O)NCNC(=O)C=C`, “inactive”.
Still for that read-out and setting: for `CCCCCCOC(=O)c1ccccc1C(=O)OCCCCCC` the value was “inactive”.
For the compound `Cc1cc2c3c(c1)C(c1ccccc1)=N[C@@H](NC(=O)c1ccncc1)C(=O)N3CC2`, the AC50 is 50 µM (active).
For the compound `CCCN(CCC)N=O`, the outcome was inactive.
Same read-out and setting: for `C=CC(N)=O` the value was “inactive”.
For `CO/C=C(/C(=O)OC)c1ccccc1COc1cccc(C(F)(F)F)n1`, the AC50 was 10.1 µM (active).
Take `CN(C)CCO`: the compound was classed as inactive.
As to `Oc1ccc(C(c2ccc(O)cc2)(C(F)(F)F)C(F)(F)F)cc1`, the AC50 was 94.5 µM (active).
Still for that read-out and setting: for `CC(C)(O)C(=O)Nc1ccc([N+](=O)[O-])c(C(F)(F)F)c1` the value was 0.0309 µM (active).
Turning to `ClC1=C(Cl)[C@]2(Cl)[C@@H]3[C@@H]4C[C@@H]([C@H]5O[C@@H]45)[C@@H]3[C@@]1(Cl)C2(Cl)Cl`, the outcome was inactive.
For `NS(=O)(=O)C(F)(F)C(F)(F)C(F)(F)C(F)(F)C(F)(F)C(F)(F)C(F)(F)C(F)(F)F`, the AC50 is 50 µM (active).
Consider `CCOCCOC(C)=O`, for which the compound was classed as inactive.
On the same count and under the same terms, for `C[C@]12CCC(=O)C=C1CC[C@@H]1[C@@H]2CC[C@@]2(C)[C@H]1CC[C@]2(C)O` the value was “inactive”; for `CCOP(=S)(OCC)SCSC(C)(C)C`, “inactive”.
Regarding `O=C(O)C(F)(F)C(F)(F)C(F)(F)C(F)(F)C(F)(F)C(F)(F)C(F)(F)C(F)(F)F`, the AC50 is 60.4 µM (active).
Consider `N#Cc1ccc(N(CC(N)=O)CC(F)(F)F)cc1C(F)(F)F`, for which the compound was classed as inactive.
The same measure, in the same setting: under `Cc1cccc(C)c1N` stands “inactive”; under `O=NN(c1ccccc1)c1ccccc1`, “inactive”; under `CC#Cc1cc(C)nc(Nc2ccccc2)n1`, “inactive”.
Still for that read-out and setting: under `Nn1cnnc1` stands “inactive”; under `Cc1ccccc1[N+](=O)[O-]`, “inactive”.
